Assay results from PubChem BioAssay (EPA / NIEHS).
“And” between values parts separate entries of the source, which are not always exact repeats. Identical values can stand only once. Some structures have more than one record in an assay (separate samples or runs), and their calls can disagree. The source made the active and inactive calls. How the source made its calls: active means hit-call score of the fitted dose curve at least 0.9, where 1 is the maximum; inactive means score below 0.9.

Assays:
[1] = BSK_3C_uPAR: BioMAP Diversity Plus: 3C Assay for Urokinase-type plasminogen activator receptor (uPAR) Biomarker Activity (AID 2282998); details: BioMAP 3C HUVEC, uPAR biomarker ELISA; actives raise or lower the signal
Method in brief: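 In this endothelial cell-based assay, human umbilical vein primary cells were treated with chemicals and harvested at 24 h. uPAR was quantified using ELISA, with gains or losses fitted relative to DMSO controls.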

[2] = read-out: Tissue Factor, F3 (gene 2152); assay: BSK_CASM3C_TissueFactor: BioMAP Diversity Plus: CASM3C Assay for Tissue Factor Biomarker Activity (AID 2283052); details: primary human coronary artery smooth muscle cells; actives raise or lower the signal;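 further: cell surface tissue factor protein level read by ELISA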
[3] = read-out: Interferon-gamma inducible Protein 10 (IP10), CXCL10 (gene 3627); assay: BSK_hDFCGF_IP10: BioMAP Diversity Plus: hDFCGF Assay for Interferon-gamma inducible Protein 10 (IP10) Biomarker Activity (AID 2283053); details: primary human foreskin fibroblasts; actives raise or lower the signal
Method in brief: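 ELISA quantification of IP-10 after a 24 h chemical exposure of human dermal foreskin fibroblast primary cultures. Both increases and decreases versus DMSO fitted.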

[4] = read-out: Urokinase-type plasminogen activator receptor (uPAR), PLAUR (gene 5329); assay: BSK_CASM3C_uPAR: BioMAP Diversity Plus: CASM3C Assay for Urokinase-type plasminogen activator receptor (uPAR) Biomarker Activity (AID 2283054); details: primary human coronary artery smooth muscle cells; actives raise or lower the signal;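 further: cell-surface uPAR protein level quantified by ELISA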
[5] = read-out: Collagen III, COL3A1 (gene 1281); assay: BSK_hDFCGF_CollagenIII: BioMAP Diversity Plus: hDFCGF Assay for Collagen III Biomarker Activity (AID 2283056); details: primary human foreskin fibroblasts; actives raise or lower the signal
Method in brief: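 Response relative to DMSO, fitted in both directions, reflects ELISA-measured collagen III in human primary skin fibroblasts 24 h after compound addition.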

[6] = read-out: Epidermal growth factor receptor (EGFR), EGFR (gene 1956); assay: BSK_hDFCGF_EGFR: BioMAP Diversity Plus: hDFCGF Assay for Epidermal growth factor receptor (EGFR) Biomarker Activity (AID 2283057); details: primary human foreskin fibroblasts; actives raise or lower the signal
Method in brief: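 EGFR levels by ELISA in human dermal fibroblast cultures, 24 h post-treatment, fitted bidirectionally versus DMSO. Parallel wells stained with sulforhodamine B to detect overt cytotoxicity.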

[7] = read-out: Macrophage colony-stimulating factor (MCSF), CSF1 (gene 1435); assay: BSK_hDFCGF_MCSF: BioMAP Diversity Plus: hDFCGF Assay for Macrophage colony-stimulating factor (MCSF) Biomarker Activity (AID 2283060); details: AC50: primary human foreskin fibroblasts, actives raise or lower the signal unless noted; outcome: primary human foreskin fibroblasts, actives raise or lower the signal unless noted
Method in brief: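 fibroblasts (human foreskin, primary), 24 h post-dose; M-CSF by ELISA; bidirectional fit, DMSO = baseline.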

[8] = read-out: Monokine induced gamma interferon (MIG), CXCL9 (gene 4283); assay: BSK_hDFCGF_MIG: BioMAP Diversity Plus: hDFCGF Assay for Monokine induced gamma interferon (MIG) Biomarker Activity (AID 2283063); details: primary human foreskin fibroblasts; actives raise or lower the signal
Method in brief: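 Endpoint derived by bidirectional fitting relative to DMSO; MIG quantified via ELISA in primary human foreskin fibroblasts harvested 24 h after dosing.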

[9] = read-out: Vascular cell adhesion molecule 1 (VCAM1), VCAM1 (gene 7412); assay: BSK_hDFCGF_VCAM1: BioMAP Diversity Plus: hDFCGF Assay for Vascular cell adhesion molecule 1 (VCAM1) Biomarker Activity (AID 2283065); details: primary human foreskin fibroblasts; actives raise or lower the signal;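 on AC50: VCAM-1 protein level quantified by ELISA after 24 h chemical exposure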
Method in brief: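 Measured after 24 h chemical treatment of primary human skin fibroblasts, VCAM-1 was detected by ELISA and concentration-response analysed in both directions versus DMSO vehicle.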

[10] = read-out: Intercellular Adhesion Molecule 1 (ICAM1), ICAM1 (gene 3383); assay: BSK_KF3CT_ICAM1: BioMAP Diversity Plus: KF3CT Assay for Intercellular Adhesion Molecule 1 (ICAM1) Biomarker Activity (AID 2283067); details: primary human keratinocytes with fibroblasts; actives raise or lower the signal
Method in brief: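 Bidirectional curve fitting against a DMSO baseline was applied to ICAM-1 ELISA signal from primary human skin co-cultures harvested 24 h after treatment, with SRB staining of parallel wells for overt cytotoxicity.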

CD40, CD40 (gene 958) = assay: BSK_LPS_CD40: BioMAP Diversity Plus: LPS Assay for CD40 Biomarker Activity (AID 2283076); details: primary human HUVEC with PBMC; actives raise or lower the signal
Method in brief: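 Using a multiplexed primary human co-culture (umbilical vein endothelium plus PBMC), CD40 was read by ELISA 24 h after dosing, with cytotoxicity tracked by sulforhodamine B staining of parallel cultures and activity fitted bidirectionally versus DMSO.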

[11] = read-out: E-selectin (Homo sapiens) (UniProt P16581); assay: BSK_LPS_Eselectin: BioMAP Diversity Plus: LPS Assay for Eselectin Biomarker Activity (AID 2283077); details: primary human HUVEC with PBMC; actives raise or lower the signal
Method in brief: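 Dose chemical onto LPS-driven HUVEC/PBMC co-culture; after 24 h, run ELISA for E-selectin; fit up- and down-going responses relative to DMSO control.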

[12] = read-out: Monocyte Chemoattractant Protein-1 (MCP1), CCL2 (gene 6347); assay: BSK_LPS_MCP1: BioMAP Diversity Plus: LPS Assay for Monocyte Chemoattractant Protein-1 (MCP1) Biomarker Activity (AID 2283081); details: primary human HUVEC with PBMC; actives raise or lower the signal;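 on AC50: co-culture stimulated with LPS; secreted MCP-1 protein quantified by ELISA in culture supernatant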
Method in brief: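 Values derive from bidirectional fitting against DMSO of ELISA-measured MCP-1 in a human primary endothelial and mononuclear cell co-culture, 24 h after chemical addition under LPS activation.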

[13] = BSK_LPS_PGE2: BioMAP Diversity Plus: LPS Assay for Prostaglandin E2 (PGE2) Biomarker Activity (AID 2283082); details: primary human HUVEC with PBMC; actives raise or lower the signal;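 on AC50: secreted prostaglandin E2 measured by ELISA in LPS-stimulated co-culture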
Method in brief: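 PGE2 release measured by ELISA in an LPS-activated co-culture of human umbilical vein endothelial cells and peripheral blood mononuclear cells, read at 24 h post-dosing. DMSO served as baseline for bidirectional curve fitting.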

[14] = read-out: Macrophage colony-stimulating factor (MCSF), CSF1 (gene 1435); assay: BSK_LPS_MCSF: BioMAP Diversity Plus: LPS Assay for Macrophage colony-stimulating factor (MCSF) Biomarker Activity (AID 2283083); details: primary human HUVEC with PBMC; actives raise or lower the signal
Method in brief: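 Bidirectional fit versus DMSO of ELISA-measured M-CSF in co-cultured human umbilical vein endothelial cells and PBMC, sampled 24 h after dosing.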

CD69, CD69 (gene 969) = assay: BSK_SAg_CD69: BioMAP Diversity Plus: SAg Assay for CD69 Biomarker Activity (AID 2283089); details: primary human HUVEC with PBMC; actives raise or lower the signal;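 on AC50: cell surface CD69 protein quantified by ELISA with fluorescence detection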
Method in brief: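 ELISA, fluorescence read-out: CD69 on human umbilical vein endothelial cell + PBMC co-culture, 24 h post-dosing. Gain or loss of signal fitted bidirectionally against DMSO baseline.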

[15] = read-out: E-selectin (Homo sapiens) (UniProt P16581); assay: BSK_SAg_Eselectin: BioMAP Diversity Plus: SAg Assay for Eselectin Biomarker Activity (AID 2283091); details: primary human HUVEC with PBMC; actives raise or lower the signal
Method in brief: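 Endpoint values derive from bidirectional fitting relative to DMSO, using ELISA-measured E-selectin in a human vascular co-culture (umbilical vein endothelium plus PBMC) sampled 24 h after dosing.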

[16] = read-out: Interleukin-8 (IL8), CXCL8 (gene 3576); assay: BSK_SAg_IL8: BioMAP Diversity Plus: SAg Assay for Interleukin-8 (IL8) Biomarker Activity (AID 2283094); details: primary human HUVEC with PBMC; actives raise or lower the signal
Method in brief: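 ELISA readout of IL-8 from a superantigen-activated endothelial/PBMC primary human co-culture, taken 24 h post-dosing and fitted in both directions against DMSO; parallel SRB total-protein staining flags overt cytotoxicity.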

[17] = CCTE_Harrill_HTTr_Apoptosis_MCF7: CCTE's 6-hour Apoptosis Assessment for the High-Throughput Transcriptomics (HTTr) Platform, in MCF-7 cells cultured in DMEM + 10% fetal bovine serum, Harrill Lab (AID 2284011)
Method in brief: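 Apoptosis in MCF-7 cells grown in DMEM with 10% fetal bovine serum was scored after a six hour exposure by high content imaging of caspase-3/7 activation (CellEvent Caspase 3/7 Green), with DMSO serving as negative control and baseline.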

Measured: AC50

Chain of E-selectin (Homo sapiens) (P16581 whole entry, looked up): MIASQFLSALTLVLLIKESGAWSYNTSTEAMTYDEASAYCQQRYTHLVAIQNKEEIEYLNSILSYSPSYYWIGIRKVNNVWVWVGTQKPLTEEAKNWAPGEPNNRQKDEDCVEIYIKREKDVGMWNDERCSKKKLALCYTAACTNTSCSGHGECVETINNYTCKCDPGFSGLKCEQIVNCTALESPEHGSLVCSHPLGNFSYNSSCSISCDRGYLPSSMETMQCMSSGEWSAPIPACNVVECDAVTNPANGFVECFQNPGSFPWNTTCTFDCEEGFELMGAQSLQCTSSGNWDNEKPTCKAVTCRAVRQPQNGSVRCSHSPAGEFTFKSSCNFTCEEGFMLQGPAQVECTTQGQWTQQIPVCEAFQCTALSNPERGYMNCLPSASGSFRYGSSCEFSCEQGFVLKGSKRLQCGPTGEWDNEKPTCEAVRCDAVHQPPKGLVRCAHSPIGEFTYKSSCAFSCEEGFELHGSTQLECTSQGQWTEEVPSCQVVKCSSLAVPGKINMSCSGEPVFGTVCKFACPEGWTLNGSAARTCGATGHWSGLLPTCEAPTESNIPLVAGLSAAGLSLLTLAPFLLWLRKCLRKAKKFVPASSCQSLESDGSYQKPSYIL

COc1ccccc1Oc1c(NS(=O)(=O)c2ccc(C(C)(C)C)cc2)nc(-c2ncccn2)nc1OCCO
active: [2] 1.97 µM and 5.36 µM | [5] 3.9 µM and 2.51 µM
inactive: all other assays above

OC(C(F)(F)F)(C(F)(F)F)C(O)(C(F)(F)F)C(F)(F)F
inactive: [2] | [6] | [10]
active: [1] 13.8 µM and 10.7 µM | [3] 20.1 µM and 23.8 µM | [4] 19.3 µM and 22.6 µM | [5] 41.9 µM and 23.6 µM | [6] 5.95 µM | [7] 14.3 µM and 19.2 µM | [8] 30 µM | [9] 13.2 µM and 12.3 µM | [10] 48.3 µM | CD40, CD40 (gene 958) 29.8 µM and 21.6 µM | [11] 24.4 µM and 51.9 µM | [12] 23.9 µM and 23.3 µM | [13] 7.65 µM and 6.88 µM | [14] 22 µM and 21.7 µM | CD69, CD69 (gene 969) 18.5 µM and 17.7 µM | [15] 23.3 µM and 22.9 µM | [16] 30 µM and 21.4 µM

O=C(Oc1ccccc1)c1ccccc1
inactive: [17]

O=[N+]([O-])c1cc(S(=O)(=O)Nc2ccccc2)ccc1Nc1ccccc1
inactive: [2] | [4] | [13] | [14]
active: [1] 26 µM and 17.8 µM | [3] 29.8 µM and 31.5 µM | [5] 5.82 µM and 5.34 µM | [6] 30.4 µM and 31.3 µM | [7] 29.3 µM and 29.5 µM | [8] 31 µM and 31.3 µM | [9] 32.4 µM and 27 µM | [10] 32.8 µM and 32.4 µM | CD40, CD40 (gene 958) 32.6 µM and 20 µM | [11] 20 µM and 26.5 µM | [12] 29.1 µM and 28.5 µM | [13] 28.9 µM | [14] 9.74 µM | CD69, CD69 (gene 969) 22 µM and 18 µM | [15] 12.1 µM and 19.5 µM | [16] 20 µM and 14.4 µM

O=C(O)/C=C\C(=O)O
inactive: [17]

O=C(C1CCCCC1)N1CC(=O)N2CCc3ccccc3C2C1 (stereo not drawn)
inactive: [17]

COc1ccc(C(=O)c2ccccc2O)c(O)c1
active: [1] 17.3 µM and 20 µM | [5] 7.73 µM | [13] 6.03 µM | [16] 29.5 µM and 24.6 µM
inactive: [2] | [3] | [4] | [5] | [6] | [7] | [8] | [9] | [10] | CD40, CD40 (gene 958) | [11] | [12] | [14] | CD69, CD69 (gene 969) | [15]

Nc1nc(N)c2nc(-c3ccccc3)c(N)nc2n1
inactive: [17]

CCCCC(CC)COC(=O)C=Cc1ccc(OC)cc1 (stereo not drawn)
inactive: [2] | [3] | [4] | [6] | [9] | [10] | CD40, CD40 (gene 958) | [11] | [12] | [13]
active: [1] 35.3 µM and 26.2 µM | [2] 6.67 µM | [5] 9.77 µM and 7.79 µM | [7] 15.9 µM and 12.6 µM | [8] 12 µM and 10.2 µM | CD40, CD40 (gene 958) 20 µM | [11] 13.2 µM | [12] 32.3 µM | [14] 32 µM and 14.8 µM | CD69, CD69 (gene 969) 26.3 µM and 18.6 µM | [15] 25.9 µM and 18.8 µM | [16] 23.5 µM and 36.7 µM

Cc1c(C(N)=O)cc([N+](=O)[O-])cc1[N+](=O)[O-]
not listed: [17]
inactive: all other assays above

C1CN(CCOCCN2CCOCC2)CCO1
not listed: [17]
inactive: all other assays above

CCCCCCCCCCCCCCCCCC[N+](C)(C)C
inactive: [5] | [13]
active: [1] 1.27 µM | [2] 3.27 µM | [3] 2.67 µM | [4] 6.31 µM | [6] 2.81 µM | [7] 3.11 µM | [8] 3.28 µM | [9] 2.33 µM | [10] 3.6 µM | CD40, CD40 (gene 958) 6.84 µM | [11] 8.27 µM | [12] 3.66 µM | [14] 5 µM | CD69, CD69 (gene 969) 7.15 µM | [15] 9.19 µM | [16] 8.34 µM

COc1ccc2ccccc2c1
inactive: [17]

CC(C)C1OCCN1CCOC(=O)NCCCCCCNC(=O)OCCN1CCOC1C(C)C (stereo not drawn)
not listed: [17]
inactive: all other assays above

CCCCCCCCCCCCCC
inactive: [17]
